BRCA1 expr act: increases BRCA1 expression. MCF7-BRCA1-FFLuc reporter, luminescence, 48 h; response scale: scaled: vehicle 0%, 10 µM genistein 100%. Potency, µM (highest dose often 46.1 µM), without a hit: at the top dose activation, most hits filed as activators. 380,000 tested, 1.1% active; also: potency is read from the fitted curve at half-maximal effect; nearly all actives have a fitted effect of over 80% in size
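Activators of BRCA1 expression were detected as increased firefly luciferase luminescence in engineered MCF7 cells after 48 h compound incubation. Signals were scaled to genistein 10 microM as full activation.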
TCR act: activates T cell receptor signaling; primary human leukocytes, anti-CD3, IL-2 HTRF, 48 h; 330,000 tested, under 10 active; Potency, µM (series often up to 9.22 µM), inactives show top-dose activation of IL-2 secretion, hits mostly activators; also: % of control where 0% means no effect
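Activity was scored as IL-2 release from primary human leukocytes given only a TCR signal (a-CD3 beads) plus compound for 48 hr. Detection used a two-antibody HTRF format read at 665nm.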
p53 reactivator: mutant p53 re-activation in reporter cells; 320,000 tested, 0.063% active; H1299 p53-A138V BP100-luciferase reporter, luminescence, 24 h; Potency, µM (doses to about 92.2 µM), for inactives: top-dose activity change, positive = activation, hits mostly activators; also: potency is read from the fitted curve at half-maximal effect; % of control where 0% means no effect; nearly all actives have a fitted effect of over 45% in size
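H1299 (p53-null), stable ts p53-A138V + BP100-Luc; 1000 cells/well, Opti-MEM/10% FBS; cpd 4 pt, 1:5; 24 h, 37 deg C, 5% CO2; detection reagent 10 min RT; luminescence.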
IL2 activator: activators of IL-2. activation, % (series mostly up to about 46 µM). IL-2 activation reporter assay, cell-based qHTS; stimulated with anti-CD3/CD4/CD28 beads; in transgenic mouse T cells. 360,000 tested, 0.065% active; in the data active = activation above about 50%; inconclusive = mostly about 30% to 49%; also: 0% is about no effect
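Using fluorescent plate cytometry, EGFP and DsRed are detected in transgenic mouse T cells stimulated 18 h at 37 degrees C with antibody-coated beads after 60 min compound pretreatment.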
Mito fusion act: inhibitors of mitochondrial division or activators of mitochondrial fusion; S. cerevisiae fusion-defective mutant growth rescue, CellTiterGlo 48 h; Potency, µM (top dose mostly 46.1 µM), for inactives: top-dose growth rescue (activation), hits mostly activators; 320,000 tested, 0.23% active; AID 485298; also: potency is read from the fitted curve at half-maximal effect; % of control where 0% means no effect; nearly all actives have a fitted effect of over 45% in size
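S. cerevisiae fusion-defective temperature-sensitive mutants (e.g. fzo1-1, mgm1-5) grown 48 h at 37C in YPEG (ethanol/glycerol non-fermentable) medium with 23 nl compound per well; growth rescue read as CellTiterGlo luminescence.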
An asterisk follows results filed as active; ? = inconclusive; · = not tested or not shown; [ ] = another dose, or the depositor's remark. A selection: hits, their analogues and other compounds. The true share with any hit is near 1.3%. Unless noted, calls follow the shape of the dose curve; as a rule, active = well fitted curve in the direction sought with a large enough effect; inconclusive = small, poorly fitted or top-dose-only effect, or another doubt; inactive = no such curve, though single readings can be large; an effect the other way counts as inactive or inconclusive.

SMILES	BRCA1 expr act	TCR act	p53 reactivator	IL2 activator	Mito fusion act
C=CCN1CCN(C(=O)c2ccc(-c3ccccc3)cc2)CC1	0%	2%	·	1	-2%
O=C(O)c1cc(NC(=O)c2ccccc2F)cc(NC(=O)c2ccccc2F)c1	-25%	-1%	13%	-1	-2%
O=C(Nc1ccccc1-c1cn2c(CN3CCNCC3)csc2n1)c1cnc2ccccc2n1	-69%	·	·	·	·
CCN(CC)c1ccc(C=C2C(=O)OC(c3ccccc3)OC2=O)cc1 (stereo not given)	23%	10%	-1%	0	-7%
CC(C)(C)OC(=O)N(c1cccc2cccnc12)S(=O)(=O)c1ccccc1Br	-2%	·	·	·	·
c1csc(-c2nc(N3CCN(Cc4ccc5c(c4)OCCO5)CC3)c3ccccc3n2)c1	5%	·	·	·	·
Cc1ccc2oc(-c3ccco3)cc(=O)c2c1	3.5µM*	1%	4%	-2	0%
Cn1nc(C(=O)N2CCN(c3ccc(Cl)cc3)CC2)c2c1-c1ccccc1S(=O)(=O)C2	-26%	1%	-6%	-2	21%
COc1cc(NC(=O)C2CCN(S(=O)(=O)c3ccc4c(c3)oc(=O)n4C)CC2)cc(OC)c1	2%	·	·	·	·
CCN(CC)c1ccc(/C=N/N2CCOCC2)cc1	3.2µM*	0%	·	1	-4%
COc1ccc2c(c1)O/C(=C\c1ccccc1C)C2=O	13µM*	-1%	?	-3	-3%
Cc1nn(CCOc2ccccc2)c(=O)n1-c1ccc(F)cc1	13µM*	2%	17%	1	0%
COc1ccc(NC(=O)Cn2c(SCc3cccc(Cl)c3)nc3ccncc32)c(OC)c1OC	-5%	·	·	·	·
COc1ccc(C(=O)c2c[nH]c3ccccc23)cc1	3.5µM*	-12%	·	0	-3%
COc1cc(OC)cc(-c2noc(-c3csc([C@@H]4C[C@H](O)[C@@H](CO)O4)n3)n2)c1	10µM*	·	·	0	·
N#CC1=C(N)CCC1	-9%	·	·	·	·
O=C(CSc1ccccc1F)Nc1ccc(N2CCOCC2)cc1	5.6µM*	-3%	?	0	-6%
CC(C)(C)c1ccc(/C=C/C(=O)N2CCCCC2)cc1	7.1µM*	1%	18%	1	6%
CC(C)OCCCNC(=O)c1ccc2c(c1)ncn2C1CCCC1	11µM*	7%	10%	0	-1%
Cc1nc2ccc(S(=O)(=O)Nc3cc(-c4nc5cccnc5s4)ccc3C)cc2s1	-17%	4%	?	-2	?
Cc1nn(-c2ccccc2)c(Cl)c1/C=N/NC(=O)c1ccco1	6.3µM*	2%	9%	0	1%
O=C(CSc1ccc(-c2cccs2)nn1)N1CCCCCC1	13µM*	-3%[46.1 µM]	?	0	-18%
Cc1cccc(NC(=O)C2C3CCCCC32)c1 (stereo not given)	10µM*	-3%	·	0	-1%
CNCCCOc1ccc2c(c1)CCC2	11µM*	-1%	-5%	1	-6%
CCOc1ccc(S(=O)(=O)N2CCN(c3nc(-c4ccccc4)nc4ccccc34)CC2)cc1OCC	0%	·	·	·	·
SMILES	BRCA1 expr act	TCR act	p53 reactivator	IL2 activator	Mito fusion act
Cc1ccc(S(=O)(=O)N2CCC(c3nc(-c4cccs4)nc4ccccc34)CC2)cc1	5%	·	·	·	·
O=C(CCCCCBr)N1CCC(CC2CC(c3ccc(Cl)cc3)=NO2)(C(=O)NCC2CCCCC2)CC1 (stereo not given)	28%	-2%	·	63*	1%
CN1CCc2c(c3cnc4cc(Cl)ccc4c3n2C)C1	11%	·	·	·	·
c1ccc(Cc2ccc(OCCn3cncn3)cc2)cc1	-3%	-48%	11%	-2	3%
COc1ccc(/C=C/C(=O)Nc2cc(C)on2)cc1	4.5µM*	0%[46.1 µM]	?	-1	-2%
CC(C)COc1ccc(CC(=O)NO)cc1	10%	·	·	·	·
Cc1ccc(-c2cc(=O)c3cc(C)ccc3[nH]2)cc1	-8%	11%	22µM*	0	9%
O=C(CSc1nccn1Cc1ccco1)Nc1ccc(F)cc1	7%	-2%	-5%	0	-5%
COc1ccc(-c2cn(Cc3ccc(C(N)=O)cc3)c(-c3ccncc3)n2)cc1	4.5µM*	-3%	?	0	-12%
CCCCOc1ccc(-c2ncc(N)cn2)cc1	2.5µM*	-1%	19%	0	7%
Cn1c(NC(=O)CCC2CCCCC2)cc(=O)n(C)c1=O	2.2µM*	-8%	?	-1	30%
CS(=O)(=O)NCCCNc1ccc(C(F)(F)F)cc1[N+](=O)[O-]	12%	2%	-2%	-3	0%
CC(=O)c1ccc(OCC(O)Cn2nnc3ccccc32)cc1 (stereo not given)	?	5%	10%	-1	-6%
CN(C)/[N+]([O-])=N\Oc1cc(OC(=O)c2ccc(N)cc2)c([N+](=O)[O-])cc1[N+](=O)[O-]	-7%	·	·	·	·
Cc1nnc(SCc2nc(-c3ccc(Cl)cc3)no2)n1-c1ccc(F)cc1	3%	·	·	·	·
CC(=O)Cc1nsc(Nc2ccc3c(c2)OCCO3)n1	94%	-2%	26%	0	-9%
O=C(Nc1ccc2nc(-c3ccccc3)[nH]c2c1)c1ccco1	?	-2%	5%	2	-3%
c1ccc(-c2ccc(OCCOCCn3cncn3)cc2)cc1	7.1µM*	7%	?	-1	2%
Cc1ccc(NC(=O)CN2C(=O)CSc3ccc(S(=O)(=O)N(C)C)cc32)c(C)c1	-19%	·	·	·	·
CC[n+]1c(/C=C/c2c[nH]c3ccccc23)ccc2cc(C)ccc21	-56%	5%	0%	68*	-3%
Cc1ccc(NC(=O)c2ccc([N+](=O)[O-])cc2Cl)nc1	1.1µM*	2%[46.1 µM]	?	-4	3%
Nc1cc(C(=O)OCC(=O)N2CCOCC2)ccc1Cl	70%	-2%	?	0	-3%
CCc1ccc2[nH]c(=O)c(CN(Cc3ccco3)Cc3nnnn3Cc3ccco3)cc2c1	-46%	·	·	·	·
Cc1ccccc1OCC(=O)Nc1ccc2c(c1)C(=O)c1ccccc1C2=O	5µM*	-6%	7%	-2	?
CC1Oc2ccccc2N(CC(=O)c2ccccc2)C1=O (stereo not given)	19%	·	?	0	11%
SMILES	BRCA1 expr act	TCR act	p53 reactivator	IL2 activator	Mito fusion act
COc1cc(C(N)=O)cc(Br)c1OCc1ccccc1	-26%	-2%[46.1 µM]	-4%	0	?
NC(=O)C1=CN(C2OC(COP(=O)(O)OP(=O)(O)OC[C@H]3O[C@@H](n4cnc5c(N)ncnc54)[C@H](OP(=O)(O)O)[C@@H]3O)C(O)C2O)C=CC1 (stereo not given in full)	·	·	·	·	-1%
CN1CCN2c3ccccc3CC3(C(=O)OC(C)(C)OC3=O)C2C1 (stereo not given)	6%	·	·	·	·
O=C(Cc1cccs1)Nc1ccc(N2CCOCC2)cc1	7.9µM*	-3%	?	0	-3%
COc1cc(NC(=O)c2cc3cc4ccc(C)cc4nc3o2)cc(OC)c1OC	1%	·	·	·	·
O=C(N=c1ccn(-c2nc3ccccc3nc2NS(=O)(=O)c2ccc(Cl)cc2)cc1)c1cccs1	1%	-11%	6%	244*	8%
Fc1ccccc1NC(=S)NCCc1cccc(Cl)c1	7.9µM*	1%	?	-1	-2%
